Test results published in PubChem BioAssay AID1159580 (chemical genetic matrix, 2015).
About 2,000 (36%) of roughly 5,500 compounds were called active. Not shown: some 18% with an inconclusive outcome. No stated cut-off is given here; in the data, active means normalized growth mostly below about 0.91 (no sharp cut-off); inconclusive means no clear call, values can overlap the other calls; inactive means mostly above about 0.92. Some of the results follow.

Assay: chemical genetic growth profiling, strain panel (AID 1159580);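 further: tested at 20 µM; growth read once vehicle control cultures reached saturation at 30 °C; 1 = growth at the plate median or of vehicle wells; lower values mean less growth of the strain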
Conditions: growth OD
[1] = S. cerevisiae deletion strains, locus YAL013W, strain DEP1, active compounds read low
[2] = S. cerevisiae deletion strains, locus YBR229C, strain ROT2, active compounds read low
[3] = S. cerevisiae deletion strains, locus YCL061C, strain MRC1, active compounds read low
[4] = S. cerevisiae deletion strains, locus YDL101C, strain DUN1, active compounds read low
[5] = S. cerevisiae deletion strains, locus YDL134C, strain PPH21, active compounds read low
[6] = S. cerevisiae deletion strains, locus YDR150W, strain NUM1, active compounds read low
[7] = S. cerevisiae deletion strains, locus YEL061C, strain CIN8, active compounds read low
[8] = S. cerevisiae deletion strains, locus YGR078C, strain PAC10, active compounds read low
[9] = S. cerevisiae deletion strains, locus YHR030C, strain SLT2, active compounds read low
[10] = S. cerevisiae deletion strains, locus YHR087W, strain rtc3, active compounds read low
[11] = S. cerevisiae deletion strains, locus YJR043C, strain POL32, active compounds read low
[12] = S. cerevisiae deletion strains, locus YJR075W, strain HOC1, active compounds read low
[13] = S. cerevisiae deletion strains, locus YLR039C, strain RIC1, active compounds read low
[14] = S. cerevisiae deletion strains, locus YLR058C, strain SHM2 (second series), active compounds read low
[15] = S. cerevisiae deletion strains, locus YLR085C, strain ARP6, active compounds read low
[16] = S. cerevisiae deletion strains, locus YLR262C, strain YPT6, active compounds read low
[17] = S. cerevisiae deletion strains, locus YML094W, strain GIM5, active compounds read low
[18] = S. cerevisiae deletion strains, locus YMR219W, strain ESC1, active compounds read low
[19] = S. cerevisiae deletion strains, locus YMR263W, strain SAP30, active compounds read low
[20] = S. cerevisiae deletion strains, locus YNL153C, strain GIM3, active compounds read low
[21] = S. cerevisiae deletion strains, locus YNL298W, strain CLA4 (second series), active compounds read low
[22] = S. cerevisiae deletion strains, locus YNL322C, strain KRE1, active compounds read low
[23] = S. cerevisiae deletion strains, locus YNR030W, strain Alg12, active compounds read low
[24] = S. cerevisiae deletion strains, locus YOL006C, strain TOP1, active compounds read low
[25] = S. cerevisiae deletion strains, locus YPL055C, strain LGE1, active compounds read low
[26] = S. cerevisiae deletion strains, locus YPL241C, strain CIN2, active compounds read low
[27] = S. cerevisiae deletion strains, locus YPR135W, strain CTF4, active compounds read low
[28] = S. cerevisiae strains, strain wild type, active compounds read low
[29] = S. cerevisiae deletion strains, locus YAR019C, strain CDC15, active compounds read low
[30] = S. cerevisiae deletion strains, locus YBL105C, strain PKC1, active compounds read low
[31] = S. cerevisiae deletion strains, locus YBR135W, strain CKS1, active compounds read low
[32] = S. cerevisiae deletion strains, locus YBR136W, strain MEC1, active compounds read low
[33] = S. cerevisiae deletion strains, locus YBR160W, strain CDC28, active compounds read low
[34] = S. cerevisiae deletion strains, locus YDL017W, strain CDC7, active compounds read low
[35] = S. cerevisiae deletion strains, locus YDL028C, strain MPS1, active compounds read low
[36] = S. cerevisiae deletion strains, locus YDL108W, strain KIN28, active compounds read low
[37] = S. cerevisiae deletion strains, locus YDL132W, strain cdc53, active compounds read low
[38] = S. cerevisiae deletion strains, locus YDL214C, strain PRR2, active compounds read low
[39] = S. cerevisiae deletion strains, locus YDR052C, strain DBF4, active compounds read low
[40] = S. cerevisiae deletion strains, locus YDR054C, strain cdc34, active compounds read low
[41] = S. cerevisiae deletion strains, locus YDR226W, strain ADK1, active compounds read low
[42] = S. cerevisiae deletion strains, locus YDR477W, strain SNF1, active compounds read low
[43] = S. cerevisiae deletion strains, locus YER123W, strain YCK3, active compounds read low
[44] = S. cerevisiae deletion strains, locus YER133W, strain GLC7, active compounds read low
[45] = S. cerevisiae deletion strains, locus YFL009W, strain cdc4, active compounds read low
[46] = S. cerevisiae deletion strains, locus YFL029C, strain CAK1, active compounds read low
[47] = S. cerevisiae deletion strains, locus YFR003C, strain YPI1, active compounds read low
[48] = S. cerevisiae deletion strains, locus YFR019W, strain FAB1, active compounds read low
[49] = S. cerevisiae deletion strains, locus YFR028C, strain CDC14, active compounds read low
[50] = S. cerevisiae deletion strains, locus YGR040W, strain KSS1, active compounds read low
[51] = S. cerevisiae deletion strains, locus YGR052W, strain FMP48, active compounds read low
[52] = S. cerevisiae deletion strains, locus YGR092W, strain DBF2, active compounds read low
[53] = S. cerevisiae deletion strains, locus YHR079C, strain IRE1, active compounds read low
[54] = S. cerevisiae deletion strains, locus YHR082C, strain KSP1, active compounds read low
[55] = S. cerevisiae deletion strains, locus YHR205W, strain SCH9, active compounds read low
[56] = S. cerevisiae deletion strains, locus YIL147C, strain SLN1, active compounds read low
[57] = S. cerevisiae deletion strains, locus YJL095W, strain BCK1, active compounds read low
[58] = S. cerevisiae deletion strains, locus YJL128C, strain PBS2, active compounds read low
[59] = S. cerevisiae deletion strains, locus YJL157C, strain FAR1, active compounds read low
[60] = S. cerevisiae deletion strains, locus YJR016C, strain ILV3, active compounds read low
[61] = S. cerevisiae deletion strains, locus YJR066W, strain TOR1 (second series), active compounds read low
[62] = S. cerevisiae deletion strains, locus YJR066W, strain TOR1, active compounds read low
[63] = S. cerevisiae deletion strains, locus YKL048C, strain ELM1, active compounds read low
[64] = S. cerevisiae deletion strains, locus YKL067W, strain YNK1, active compounds read low
[65] = S. cerevisiae deletion strains, locus YKL101W, strain HSL1, active compounds read low
[66] = S. cerevisiae deletion strains, locus YKL193C, strain SDS22, active compounds read low
[67] = S. cerevisiae deletion strains, locus YKL203C, strain TOR2, active compounds read low
[68] = S. cerevisiae deletion strains, locus YLR113W, strain HOG1, active compounds read low
[69] = S. cerevisiae deletion strains, locus YLR133W, strain CKI1, active compounds read low
[70] = S. cerevisiae deletion strains, locus YLR403W, strain SFP1, active compounds read low
[71] = S. cerevisiae deletion strains, locus YML070W, strain DAK1, active compounds read low
[72] = S. cerevisiae deletion strains, locus YMR001C, strain CDC5, active compounds read low
[73] = S. cerevisiae deletion strains, locus YMR205C, strain PFK2 (second series), active compounds read low
[74] = S. cerevisiae deletion strains, locus YMR277W, strain FCP1, active compounds read low
[75] = S. cerevisiae deletion strains, locus YNL006W, strain LST8, active compounds read low
[76] = S. cerevisiae deletion strains, locus YNL020C, strain ARK1, active compounds read low
[77] = S. cerevisiae deletion strains, locus YNL161W, strain CBK1, active compounds read low
[78] = S. cerevisiae deletion strains, locus YNL183C, strain NPR1, active compounds read low
[79] = S. cerevisiae deletion strains, locus YNL207W, strain RIO2, active compounds read low
[80] = S. cerevisiae deletion strains, locus YNL222W, strain SSU72, active compounds read low
[81] = S. cerevisiae deletion strains, locus YNL307C, strain MCK1 (second series), active compounds read low
[82] = S. cerevisiae deletion strains, locus YOL078W, strain AVO1, active compounds read low
[83] = S. cerevisiae deletion strains, locus YOL136C, strain PFK27, active compounds read low
[84] = S. cerevisiae deletion strains, locus YOR061W, strain CKA2, active compounds read low
[85] = S. cerevisiae deletion strains, locus YOR119C, strain RIO1, active compounds read low
[86] = S. cerevisiae deletion strains, locus YOR231W, strain MKK1, active compounds read low
[87] = S. cerevisiae deletion strains, locus YOR329C, strain SCD5, active compounds read low
[88] = S. cerevisiae deletion strains, locus YPL031C, strain PHO85, active compounds read low
[89] = S. cerevisiae deletion strains, locus YPL153C, strain RAD53, active compounds read low
[90] = S. cerevisiae deletion strains, locus YPL204W, strain HRR25, active compounds read low
[91] = S. cerevisiae deletion strains, locus YPL209C, strain IPL1, active compounds read low
[92] = S. cerevisiae deletion strains, locus YPL256C, strain CLN2, active compounds read low
[93] = S. cerevisiae deletion strains, locus YPR025C, strain CCL1, active compounds read low
[94] = S. cerevisiae deletion strains, locus YPR106W, strain ISR1, active compounds read low
[95] = S. cerevisiae deletion strains, locus YPR111W, strain DBF20, active compounds read low
[96] = S. cerevisiae deletion strains, strain NNK1, active compounds read low
[97] = S. cerevisiae deletion strains, strain TSCII, active compounds read low

Measured: normalized growth

CCOC(=O)N/N=C\c1ccccc1OCC
inactive: [1] 1.02 | [2] 0.998 | [3] 1.02 | [4] 1.01 | [5] 1.02 | [6] 0.923 | [7] 1.02 | [8] 1 | S. cerevisiae deletion strains, locus YGR229C, strain SMI1, active compounds read low 1.01 | [9] 1.02 | [10] 0.992 | [11] 1.02 | [12] 0.985 | S. cerevisiae deletion strains, locus YKL190W, strain CNB1, active compounds read low 1 | [13] 0.931 | [14] 0.995 | [15] 1.04 | [16] 0.917 | [17] 1.02 | [18] 0.997 | [19] 1.03 | S. cerevisiae deletion strains, locus YNL128W, strain TEP1, active compounds read low 1.01 | [20] 1.02 | [21] 1.03 | [22] 1 | [23] 1.02 | [24] 1.06 | [25] 0.98 | [26] 1.02 | [27] 1.03 | [28] 1.01

COCCCNC(=S)N/N=C\c1cccc(OC)c1O
inactive: [1] 0.984 | [2] 1.02 | [3] 0.979 | [4] 0.998 | [5] 1.01 | [6] 0.928 | [7] 0.999 | [8] 0.991 | [9] 1.01 | [10] 1.01 | [11] 1.01 | [12] 0.979 | [13] 1.11 | [14] 0.997 | [15] 0.978 | [16] 1.08 | [17] 0.994 | [18] 0.991 | [19] 0.991 | S. cerevisiae deletion strains, locus YMR307W, strain GAS1, active compounds read low 0.951 | [20] 0.987 | [21] 1.04 | [22] 0.989 | [23] 0.982 | [24] 0.988 | [25] 0.856 | [26] 0.964 | [27] 0.94 | [28] 1.02

COCCCNC(=S)N/N=C\c1cc(Br)ccc1O
inactive: [29] 0.967 | [30] 0.971 | [31] 0.962 | [32] 0.967 | [33] 0.961 | [34] 0.966 | [35] 0.963 | [4] 0.975 | [36] 0.97 | [37] 0.963 | [38] 0.977 | [39] 0.973 | [40] 0.956 | [41] 0.96 | [42] 0.954 | [43] 0.989 | [44] 0.95 | [45] 0.96 | [46] 0.963 | [47] 0.966 | [48] 0.983 | [49] 0.972 | [50] 0.957 | [51] 1 | [52] 0.915 | [9] 0.898 | [53] 0.967 | [54] 1.03 | [55] 0.943 | [56] 0.957 | [57] 0.992 | [58] 0.936 | [59] 0.965 | [60] 0.966 | [61] 0.983 | [62] 1.02 | [63] 0.98 | [64] 0.984 | [65] 0.975 | [66] 0.954 | [67] 1.02 | [68] 0.985 | [69] 0.967 | [70] 0.91 | [71] 0.982 | [72] 0.965 | [73] 0.973 | [74] 0.961 | [75] 0.965 | [76] 0.975 | [77] 0.962 | [78] 1.09 | [79] 0.967 | [80] 0.966 | [81] 0.97 | [82] 0.964 | [83] 0.982 | [84] 0.974 | [85] 1.03 | [86] 0.997 | [87] 0.966 | [88] 0.938 | [89] 0.951 | [90] 0.937 | [91] 0.965 | [92] 0.903 | [93] 0.962 | [94] 0.971 | [95] 0.967 | [96] 0.982 | [97] 0.964

CCOC(=O)N/N=C\c1cc(Cl)cc(Cl)c1O
active: [52] 0.251 | [9] 0.512 | [62] 0.473 | [63] 0.72 | [68] 0.67 | [69] 0.727 | [70] 0.425 | [73] 0.714 | [76] 0.679 | [78] 0.556 | [81] 0.621 | [84] 0.471 | [89] 0.67 | [92] 0.641
inactive: [29] 0.948 | [30] 0.95 | [31] 0.928 | [32] 0.951 | [33] 0.938 | [34] 0.941 | [35] 0.942 | [4] 0.95 | [36] 0.935 | [37] 0.914 | [38] 0.824 | [39] 0.946 | [40] 0.928 | [41] 0.926 | [42] 0.741 | [43] 0.765 | [44] 0.828 | [45] 0.94 | [46] 0.931 | [47] 0.942 | [48] 0.87 | [49] 0.938 | [50] 0.737 | [51] 0.665 | [53] 0.626 | [54] 0.655 | [55] 0.586 | [56] 0.943 | [57] 0.535 | [58] 0.877 | [59] 0.785 | [60] 0.935 | [61] 0.743 | [64] 0.814 | [65] 0.74 | [66] 0.932 | [67] 0.756 | [71] 0.789 | [72] 0.948 | [74] 0.936 | [75] 0.956 | [77] 0.947 | [79] 0.931 | [80] 0.934 | [82] 0.94 | [83] 0.784 | [85] 0.729 | [86] 0.69 | [87] 0.943 | [88] 0.747 | [90] 0.706 | [91] 0.944 | [93] 0.934 | [94] 0.918 | [95] 0.92 | [96] 0.92 | [97] 0.952
